Assay [1] in a line: A CellTox Green Cytotoxicity Assay to monitor cytotoxicity in HepG2 cells - 24 hour (AID 1224878). Also: nearly all actives have a fitted effect of over 45% in size. Also: potency is read from the fitted curve at half-maximal effect. A digest of the protocol: (§1)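 HepG2 cells were seeded together with the CellTox Green dye at 600 cells/well, left 5 h at 37 C/5% CO2, then given compounds in DMSO. Fluorescence from dye bound to dead-cell DNA was read repeatedly over 40 h of treatment at 37 C.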
Assay [2] in a line: A CellTox Green Cytotoxicity Assay to monitor cytotoxicity in HepG2 cells - 40 hour (AID 1224879). Also: nearly all actives have a fitted effect of over 40% in size. Also: potency is read from the fitted curve at half-maximal effect. Summed up:
as §1

Assay [3] is described as follows: qHTS RealTime-Glo MT Cell Viability Assay in HEK293 cells - 0 hour (AID 1224880). Also: top concentration of the series differs between compounds; nearly all actives have a fitted effect of over 45% in size. A digest of the protocol:
(§2)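 HEK293 cells mixed with RealTime-Glo reagents (NanoLuc plus cell-permeant prosubstrate) at 600 cells/well, preincubated 5 h at 37 C/5% CO2, then given 23 nL compound in DMSO. Nonlytic luminescence from viable cells was read at 0, 8, 16, 24, 32 and 40 h.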
(qHTS replaces the single test concentration by a dilution series.)

A short description of assay [4]: A CellTox Green Cytotoxicity Assay to monitor cytotoxicity in HEK293 cells - 32 hour (AID 1224881). Also: nearly all actives have a fitted effect of over 40% in size. Also: potency is read from the fitted curve at half-maximal effect. A digest of the protocol:
(§3)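 HEK293 cells premixed with CellTox Green dye were seeded at 600 cells/well and left 5 h at 37 C/5% CO2 before pin transfer of 23 nL compound in DMSO. Fluorescence from dye bound to dead-cell DNA was read during 40 h treatment.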

Assay [5] can be described thus: A CellTox Green Cytotoxicity Assay to monitor cytotoxicity in HepG2 cells - 0 hour (AID 1224882). Also: nearly all actives have a fitted effect of over 35% in size. A digest of the protocol:
as §1

Assay [6] is described as follows: A CellTox Green Cytotoxicity Assay to monitor cytotoxicity in HepG2 cells - 32 hour (AID 1224883). Also: nearly all actives have a fitted effect of over 50% in size. Also: potency is read from the fitted curve at half-maximal effect. Summed up:
as §1

The nature of assay [7]: A CellTox Green Cytotoxicity Assay to monitor cytotoxicity in HEK293 cells - 8 hour (AID 1224884). Also: nearly all actives have a fitted effect of over 35% in size. Summed up: as §3
Assay [8] can be described thus: qHTS RealTime-Glo MT Cell Viability Assay in HepG2 cells - 16 hour (AID 1224885). Also: nearly all actives have a fitted effect of over 50% in size. A digest of the protocol:
(§4)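 Viability was tracked continuously by NanoLuc luminescence from prosubstrate reduced by living HepG2 cells, at successive time points over 40 h of compound exposure. Cells with reagent were preincubated 5 h at 37 °C before compound addition.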

The nature of assay [9]: qHTS RealTime-Glo MT Cell Viability Assay in HEK293 cells - 8 hour (AID 1224887). Also: top concentration of the series differs between compounds; nearly all actives have a fitted effect of over 50% in size. A digest of the protocol: as §2
Assay [10] in a line: A CellTox Green Cytotoxicity Assay to monitor cytotoxicity in HEK293 cells - 16 hour (AID 1224888). Also: nearly all actives have a fitted effect of over 35% in size. A digest of the protocol:
as §3

Assay [11] can be described thus: qHTS RealTime-Glo MT Cell Viability Assay in HepG2 cells - 0 hour (AID 1224889). Also: nearly all actives have a fitted effect of over 50% in size. Summed up:
as §4

Assay [12] in a line: A CellTox Green Cytotoxicity Assay to monitor cytotoxicity in HepG2 cells - 8 hour (AID 1224890). Also: nearly all actives have a fitted effect of over 45% in size. Also: potency is read from the fitted curve at half-maximal effect. A digest of the protocol: as §1
Assay [13] is described as follows: qHTS assay to identify small molecule antagonists of the estrogen receptor alpha (ER-alpha) signaling pathway using the BG1 cell line in the presence of 0.1 nM 17-beta-estradiol - cell viability counter screen (AID 1259241). Also: nearly all actives have a fitted effect of over 40% in size. A digest of the protocol: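 VM7Luc4E2 cells (endogenous full-length ER-alpha, 4xERE-luciferase), cultured 5 days in charcoal-stripped serum, exposed to compounds with 0.1 nM 17beta-estradiol (final) for 22 hr at 37C. Viability read in same wells as live-cell protease fluorescence after 30 min.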

Assay [14] is described as follows: qHTS assay to identify small molecule antagonists of the androgen receptor (AR) signaling pathway using the MDA cell line in the presence of 0.5 nM R1881 - cell viability counter screen (AID 1259242). Also: nearly all actives have a fitted effect of over 45% in size. A digest of the protocol:
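MDA-kb2 cells (human breast carcinoma, stably carrying MMTV-luciferase reporter) were exposed to compounds with 0.5 nM R1881 (final) for 16 hr at 37C, 0% CO2; viability then read as live-cell protease fluorescence (CellTiter-Fluor, 30 min) in the same wells.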

Assay [15] has as its target Estrogen receptor (Homo sapiens) (UniProt P03372). Description: qHTS assay to identify small molecule antagonists of the estrogen receptor alpha (ER-alpha) signaling pathway using the BG1 cell line in the presence of 0.1 nM 17-beta-estradiol (AID 1259244). Also: nearly all actives have a fitted effect of over 50% in size. A digest of the protocol:
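VM7Luc4E2 cells (endogenous full-length ER-alpha, stable 4xERE-luciferase) were grown 5 days in phenol red-free medium with charcoal-stripped FBS, then exposed 22 h at 37C to compounds plus 0.1 nM (final) 17beta-estradiol; ONE-Glo luminescence read-out.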

A short description of assay [16]: qHTS assay to identify small molecule HDAC inhibitors - cell viability counter screen (AID 1259365). A digest of the protocol:
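Wild-type HCT-116 cells, 1,500/well, cultured overnight, then compound-treated 2 h at 37 C. Viability measured as ATP luminescence with CellTiter-Glo after 30 min at room temperature.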

Assay [17] can be described thus: qHTS assay to identify small molecule HDAC inhibitors (AID 1259364). Summed up: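 Wild-type HCT-116 cells were plated overnight, exposed to compounds for 2 h at 37 °C, then given HDAC-Glo class I/II luminogenic reagent for 30 min at room temperature before luminescence was read.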
Assay [18] has as its target Androgen receptor (Homo sapiens) (UniProt P10275). The assay can be described thus: qHTS assay to identify small molecule antagonists of the androgen receptor (AR) signaling pathway using the MDA cell line in the presence of 0.5 nM R1881 (AID 1259243). Also: nearly all actives have a fitted effect of over 50% in size. A digest of the protocol:
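MDA-kb2 human breast carcinoma cells carrying an MMTV-luciferase reporter (AR- and GR-responsive) were plated, rested 5 hr at 37C, dosed with compounds, then stimulated with 0.5 nM R1881 (final) for 16 hr; luminescence was read after ONE-Glo.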

The nature of assay [19]: qHTS assay to identify small molecule phospholipidosis (PLD) inducers (AID 1259344; active = well fitted curve in the direction sought with a large enough effect; an effect the other way counts as inactive or inconclusive). A digest of the protocol: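 HepG2 cells on collagen I, attached 4 h at 37 C, were co-treated with compound and LipidTOX Red dye for 24 h at 37 C, then fixed with paraformaldehyde plus Hoechst 33342 and imaged by high-content microscopy for phospholipid accumulation.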
A short description of assay [20]: qHTS RealTime-Glo MT Cell Viability Assay in HEK293 cells - 24 hour (AID 1224886). Summed up: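 Viability tracked continuously by luminescence as live cells reduce a prosubstrate for NanoLuc; HEK293 cells preincubated 5 h, compound-treated at 37 C, and read at 0, 8, 16, 24, 32 and 40 h.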

The structures appear in SMILES notation. A number with no mark means an inactive call. Results filed as inconclusive are left out. Active and inactive are the calls of the source. Unless noted, calls follow the shape of the dose curve; as a rule, active = well fitted curve in the direction sought with a large enough effect in the repeat runs; inconclusive = weak or mixed curves; inactive = no such curve, though single readings can be large; an effect the other way counts as inactive or inconclusive.
% is scaled to controls: 0 for no effect and ±100 for the full control effect.

Chain of Androgen receptor (Homo sapiens) (P10275 whole entry, looked up): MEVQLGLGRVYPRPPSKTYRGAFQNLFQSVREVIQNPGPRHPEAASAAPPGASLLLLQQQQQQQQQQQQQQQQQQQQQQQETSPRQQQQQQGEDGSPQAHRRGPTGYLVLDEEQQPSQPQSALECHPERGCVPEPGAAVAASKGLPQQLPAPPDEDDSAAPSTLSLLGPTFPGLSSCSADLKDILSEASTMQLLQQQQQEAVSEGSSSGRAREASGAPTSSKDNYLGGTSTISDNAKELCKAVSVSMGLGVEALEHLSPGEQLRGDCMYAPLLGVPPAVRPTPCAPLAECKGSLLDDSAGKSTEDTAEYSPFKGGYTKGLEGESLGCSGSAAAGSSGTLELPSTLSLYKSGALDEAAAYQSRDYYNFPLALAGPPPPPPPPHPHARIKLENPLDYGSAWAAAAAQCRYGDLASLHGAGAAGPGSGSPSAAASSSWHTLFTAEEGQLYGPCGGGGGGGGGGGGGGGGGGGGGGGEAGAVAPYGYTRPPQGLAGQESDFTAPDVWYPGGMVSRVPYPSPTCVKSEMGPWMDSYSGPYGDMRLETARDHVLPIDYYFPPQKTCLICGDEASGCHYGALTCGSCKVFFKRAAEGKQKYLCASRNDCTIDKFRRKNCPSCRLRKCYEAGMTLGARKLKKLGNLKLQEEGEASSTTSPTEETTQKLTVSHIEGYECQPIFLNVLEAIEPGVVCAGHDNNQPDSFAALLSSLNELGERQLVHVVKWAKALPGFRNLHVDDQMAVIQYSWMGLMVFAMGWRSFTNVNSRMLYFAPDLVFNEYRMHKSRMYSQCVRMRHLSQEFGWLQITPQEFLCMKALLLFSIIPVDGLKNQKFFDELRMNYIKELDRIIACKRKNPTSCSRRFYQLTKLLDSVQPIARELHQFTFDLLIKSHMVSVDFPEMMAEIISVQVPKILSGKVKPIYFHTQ
Chain of Estrogen receptor (Homo sapiens) (P03372 whole entry, looked up): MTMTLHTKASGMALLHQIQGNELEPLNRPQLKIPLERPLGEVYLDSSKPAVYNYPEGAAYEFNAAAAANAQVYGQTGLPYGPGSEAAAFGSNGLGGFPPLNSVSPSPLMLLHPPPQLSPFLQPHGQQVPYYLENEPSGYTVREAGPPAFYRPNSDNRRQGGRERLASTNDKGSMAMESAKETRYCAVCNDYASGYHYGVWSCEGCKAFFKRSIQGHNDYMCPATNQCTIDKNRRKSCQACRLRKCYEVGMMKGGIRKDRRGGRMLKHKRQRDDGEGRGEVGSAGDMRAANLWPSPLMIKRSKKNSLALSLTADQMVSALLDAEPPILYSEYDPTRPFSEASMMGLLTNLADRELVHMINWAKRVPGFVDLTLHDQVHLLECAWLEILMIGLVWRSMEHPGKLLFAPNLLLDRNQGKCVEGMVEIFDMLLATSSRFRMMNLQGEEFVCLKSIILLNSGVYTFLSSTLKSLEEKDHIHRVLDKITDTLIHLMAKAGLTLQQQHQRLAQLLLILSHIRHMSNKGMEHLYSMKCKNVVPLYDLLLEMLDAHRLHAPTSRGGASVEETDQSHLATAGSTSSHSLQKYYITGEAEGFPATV

For the compound `COC(=O)c1c(C)cc(O)c(C)c1O`, the Potency result in assay [1], in assay [2], in assay [3], in assay [4], in [5] and in [6] was “inactive” throughout. Moreover, the Potency entry in assay [7], in assay [10], in assay [11] and in [12] was “inactive” throughout. Besides, the call in assay [8], in assay [9], in assay [13], in [14], in assay [15] and in [16] was inactive.

Regarding `O=S(=O)(O)CC(O)CCl` (stereo not drawn), the Potency entry in [1], in assay [2], in [3], in assay [4], in [5] and in assay [6] was “inactive” in each case. For the same compound, the Potency result in assay [7], in assay [10], in assay [11], in [12] and in [17] was “inactive” throughout. For the same compound, the result in assay [8], in assay [9], in assay [13], in assay [14] and in assay [16] was inactive.

Consider `CC(C)OC(=O)C(C(=O)OC(C)C)=C1SC=CS1`, for which the Potency entry in [1], in assay [2], in assay [3], in assay [4], in assay [5] and in [6] was “inactive” throughout. In addition, the Potency entry in assay [7], in assay [10], in [11], in [12], in assay [18] and in assay [19] was “inactive” in each case. Moreover, the Potency entry in [17] is “inactive”. For the same compound, the outcome in assay [8], in [13], in assay [14] and in [16] was inactive.

In the case of `CC(CN1CC(=O)NC(=O)C1)N1CC(=O)NC(=O)C1` (stereo not drawn), the Potency entry in [2], in [3], in [4], in assay [5], in assay [6] and in [7] was “inactive” throughout. Moreover, the Potency result in assay [10], in [11], in assay [12], in assay [18] and in assay [17] was “inactive” each time. For the same compound, the call in assay [8], in assay [20], in assay [9], in [13], in [14] and in assay [15] was inactive. The result in assay [16] was inactive.

As for `C[C@@H](CN1CC(=O)NC(=O)C1)N1CC(=O)NC(=O)C1`, the Potency result in assay [2], in assay [3], in assay [4], in assay [5], in [6] and in assay [7] was “inactive” in each case. For the same compound, the Potency entry in assay [10], in assay [11], in assay [12], in assay [18] and in assay [19] was “inactive” in each case. Also, the outcome in assay [8], in assay [20], in assay [9], in [13], in assay [14] and in assay [15] was inactive. Besides, the outcome in assay [16] was inactive.

For the compound `CN(C)CCCN(C)C`, the cytotoxicity in [1] was -15.5% [at 6.97 µM]; in assay [5], -10.6% [at 6.97 µM]. Also, the activity change, negative = cytotoxicity in assay [3] was -1.25% [at 6.97 µM]; in assay [20], 3.07% [at 6.97 µM]; in assay [9], -0.912% [at 6.97 µM]; in assay [11], -4.9% [at 6.97 µM]; in assay [13], -1.36% [at 8.39 µM]; in [16], 1.58% [at 8.39 µM]. Further, the cytotoxicity increase in assay [4] was -0.385% [at 6.97 µM]; in [7] it was -3.24% [at 6.97 µM]; in assay [12] it was -9.61% [at 6.97 µM]. Moreover, the activity change, negative = cytotoxic in assay [8] was 0.141% [at 6.97 µM]. Further, in assay [10], the activity change is -1.52% [at 6.97 µM, hits give high values]. In assay [14], the viability change, negative = cytotoxic was 2.3% [at 8.39 µM]. In assay [17], the activity change, negative = inhibition was 2.55% [at 8.39 µM].

`CC1(C)CC(N)CC(C)(C)N1`: the Potency result in [1], in [2], in assay [4], in assay [5], in assay [6] and in [7] was “inactive” each time. In addition, the Potency entry in assay [10], in assay [11], in [12] and in assay [17] was “inactive” in each case. For the same compound, the compound was called inactive in [8], in [20], in assay [9] and in [13].

Consider `CC(=O)c1c(C)cc(C(C)(C)C)cc1C`, for which the Potency in assay [1] was 34.7 µM (active); in assay [2], 38.9 µM (active); in [4], 24.5 µM (active); in assay [6], 38.9 µM (active); in [12], 43.6 µM (active). The Potency result in [3], in assay [5], in assay [7], in assay [10], in assay [11] and in assay [17] was “inactive” in each case. In addition, the compound was called inactive in [8], in assay [13] and in assay [14].
